Assay outcomes: PubChem BioAssay, National Center for Advancing Translational Sciences (NCATS)
HP1b chromo inh = HP1-beta chromodomain-methylated histone interaction inhibition. Potency, µM (highest dose often 114 µM), most hits filed as inhibitors. P83916. AlphaScreen HP1-beta / biotin-H3K9me3 peptide binding. hit rate 0.56% among 390,000. AID 540317; also: nearly all actives have a fitted effect of over 70% in size
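Compound inhibition of the preformed complex between 50 nM HP1-beta and 50 nM biotinylated H3K9me3 peptide was read by AlphaScreen. Buffer was PBS pH 7.4 with 0.01% Tween-20. Incubations ran 30 min at room temperature, with 10 ug/mL donor/acceptor beads.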
G9a block = blocks human histone lysine methyltransferase G9a | Q96KQ7 | G9a H3K9 monomethylation, AlphaScreen, 2 h | Potency, µM (highest dose often 102 µM), usual class: inhibitors | hit rate 8.8% among 350,000 | AID 504332; also: nearly all actives have a fitted effect of over 75% in size
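G9a (20 nM) preincubated 15 min RT with compounds, then 500 nM biotinylated H3K9 peptide and 20 uM SAM added; 2 h RT reaction. Monomethyl-H3K9 product detected by AlphaScreen with anti-H3K9me1 antibody, streptavidin donor and anti-rabbit IgG acceptor beads.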
CtBP-E1A blk = CtBP/E1A binding inhibition | activity change, % (no concentration beside the values) | AID 651724 | hit rate 0.49% among 340,000 | AlphaScreen GST-E1A/His-CtBP binding, 1536-well; active compounds read low; in the data active = activity change below about -65%; inconclusive = mostly about -30% to -63%
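In 5 uL wells, 23 nL compound meets equimolar GST-E1A and His-CtBP (5X stock 125 nM each) for 2 h, 37 °C. Beads (5X, 50 ug/mL) then 1 h, 37 °C, dark.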
BAZ2B inh = blocks human BAZ2B | Potency, µM (highest dose often 114 µM), most hits filed as inhibitors | AlphaScreen BAZ2B-H3K14Ac peptide displacement | hit rate 4.4% among 360,000 | Q9UIF8 | AID 504333; also: nearly all actives have a fitted effect of over 60% in size
Target sequence (Q9UIF8 whole entry, looked up): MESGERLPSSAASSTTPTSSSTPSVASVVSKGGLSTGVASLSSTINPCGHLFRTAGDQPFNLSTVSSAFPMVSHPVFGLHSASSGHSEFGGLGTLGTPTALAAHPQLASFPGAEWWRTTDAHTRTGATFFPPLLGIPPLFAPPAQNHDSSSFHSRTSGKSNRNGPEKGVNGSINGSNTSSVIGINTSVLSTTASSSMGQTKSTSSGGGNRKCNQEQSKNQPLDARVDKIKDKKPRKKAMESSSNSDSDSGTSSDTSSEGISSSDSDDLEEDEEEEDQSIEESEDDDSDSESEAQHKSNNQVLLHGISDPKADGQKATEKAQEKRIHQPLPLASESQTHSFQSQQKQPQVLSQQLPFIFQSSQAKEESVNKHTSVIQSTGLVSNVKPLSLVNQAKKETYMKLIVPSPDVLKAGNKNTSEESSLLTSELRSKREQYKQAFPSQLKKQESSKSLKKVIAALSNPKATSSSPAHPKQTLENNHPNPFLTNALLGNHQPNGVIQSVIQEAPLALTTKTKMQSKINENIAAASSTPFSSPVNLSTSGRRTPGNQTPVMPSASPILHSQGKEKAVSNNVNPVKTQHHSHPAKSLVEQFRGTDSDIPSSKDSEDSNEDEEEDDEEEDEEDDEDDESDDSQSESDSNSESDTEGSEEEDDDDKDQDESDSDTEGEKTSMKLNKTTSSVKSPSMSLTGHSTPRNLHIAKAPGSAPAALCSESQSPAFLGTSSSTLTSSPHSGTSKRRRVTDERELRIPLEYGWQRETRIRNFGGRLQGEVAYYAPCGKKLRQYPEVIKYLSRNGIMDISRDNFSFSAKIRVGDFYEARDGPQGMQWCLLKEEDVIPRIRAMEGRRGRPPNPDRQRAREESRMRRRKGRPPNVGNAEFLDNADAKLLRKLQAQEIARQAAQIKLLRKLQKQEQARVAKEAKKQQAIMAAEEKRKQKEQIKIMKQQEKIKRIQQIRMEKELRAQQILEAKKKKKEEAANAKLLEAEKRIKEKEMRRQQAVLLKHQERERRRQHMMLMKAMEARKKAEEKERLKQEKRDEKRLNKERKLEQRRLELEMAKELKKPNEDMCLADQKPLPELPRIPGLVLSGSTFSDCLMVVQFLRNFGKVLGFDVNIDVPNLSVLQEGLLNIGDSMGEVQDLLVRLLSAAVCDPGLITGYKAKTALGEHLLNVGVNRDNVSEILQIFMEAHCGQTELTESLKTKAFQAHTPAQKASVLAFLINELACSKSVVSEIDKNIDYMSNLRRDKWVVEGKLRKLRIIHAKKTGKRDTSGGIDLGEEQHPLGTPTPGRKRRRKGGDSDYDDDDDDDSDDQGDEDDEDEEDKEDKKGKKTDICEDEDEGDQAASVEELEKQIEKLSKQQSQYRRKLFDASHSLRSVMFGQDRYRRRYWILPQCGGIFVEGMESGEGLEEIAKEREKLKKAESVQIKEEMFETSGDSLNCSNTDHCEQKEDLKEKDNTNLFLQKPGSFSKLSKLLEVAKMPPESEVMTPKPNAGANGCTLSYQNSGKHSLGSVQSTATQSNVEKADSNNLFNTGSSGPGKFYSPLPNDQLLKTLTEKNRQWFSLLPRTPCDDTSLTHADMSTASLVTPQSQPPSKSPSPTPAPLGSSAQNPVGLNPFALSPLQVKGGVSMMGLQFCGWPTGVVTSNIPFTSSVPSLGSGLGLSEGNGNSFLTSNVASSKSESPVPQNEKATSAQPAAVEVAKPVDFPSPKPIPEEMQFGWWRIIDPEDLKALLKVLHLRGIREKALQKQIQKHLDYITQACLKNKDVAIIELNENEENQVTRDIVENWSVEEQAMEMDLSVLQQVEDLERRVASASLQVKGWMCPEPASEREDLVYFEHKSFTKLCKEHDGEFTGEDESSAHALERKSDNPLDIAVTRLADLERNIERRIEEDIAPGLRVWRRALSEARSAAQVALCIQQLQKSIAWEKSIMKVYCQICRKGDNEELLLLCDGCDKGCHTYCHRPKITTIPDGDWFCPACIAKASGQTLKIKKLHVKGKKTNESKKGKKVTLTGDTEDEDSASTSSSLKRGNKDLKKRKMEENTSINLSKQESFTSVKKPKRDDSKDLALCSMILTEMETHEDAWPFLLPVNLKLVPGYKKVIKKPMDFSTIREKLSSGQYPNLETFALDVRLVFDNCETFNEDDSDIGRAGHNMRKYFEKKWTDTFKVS
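AlphaScreen displacement: compounds (up to 110uM) incubated 30 min at room temperature with a preformed 50 nM BAZ2B/50 nM biotinylated H3K14Ac peptide complex in PBS pH 7.4 with Tween-20. Donor and acceptor beads at 10 ug/mL final added, 20 min light-protected before reading.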
JMJD2A Tudor inh = inhibitors of human JMJD2A Tudor domain; O75164; AlphaScreen JMJD2A-Tudor / H3K4me3 peptide binding; Potency, µM (series often up to 114 µM), usual class: inhibitors; hit rate 4.4% among 390,000; AID 504339; also: nearly all actives have a fitted effect of over 50% in size
Six1-Eya2 blk = blocks human Six1 binding to Eya2; activity change, % (test concentration not listed); Q15475+O00167; AID 651725; hit rate 0.56% among 360,000; AlphaScreen GST-Six1/His-Eya2 binding, biochemical; active compounds read low; in the data active = activity change below about -65%; inconclusive = mostly about -30% to -63%
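GST-Six1 + His-Eya2 (5X stock: 250/500 nM); Tris pH 8.0, 300 mM NaCl, 0.05% BSA, 0.02% Tween 20; GSH donor/Ni acceptor beads; 1 h 37 °C dark; AlphaScreen readout.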
Numbers stand for hits; [ ] = remark or other dose. Only some compounds are listed: those with a hit (about 10% of all), similar ones and a draw of the others. Unless noted, calls follow the shape of the dose curve; as a rule, active = well fitted inhibition curve with a large enough effect; inconclusive = small, poorly fitted or top-dose-only effect; inactive = no such curve, though single readings can be large or run the other way.

Results for COc1cc(OC)c2c(C)cc(=O)oc2c1C(CCN1CCCC(C)C1)c1ccc(N(C)C)cc1 (stereo not given) ?
HP1b chromo inh: inconclusive; JMJD2A Tudor inh: 28.2µM

How did CCC(C)c1ccc(S(=O)(=O)N2CCN(C(=O)c3ccc(Cl)c(S(=O)(=O)N4CCOCC4)c3)CC2)cc1 (stereo not given) do in these assays?
HP1b chromo inh: inactive; JMJD2A Tudor inh: inactive; Six1-Eya2 blk: inactive

How did O=c1cc(CN2CCN(c3ccc(Cl)c(Cl)c3)CC2)c2c(ccc3ccccc32)o1 do in these assays?
CtBP-E1A blk: inactive; Six1-Eya2 blk: inactive

How did CCCCn1c(NCc2cc(Cl)ccc2O)nc2ccccc21 do in these assays?
HP1b chromo inh: inactive; G9a block: inactive; BAZ2B inh: inactive; JMJD2A Tudor inh: inactive

What do the screens show for `O=C1C2CCC(C2)[C@@H]2CCCCN12` (stereo not given in full)?
G9a block: inactive

Results for O=C(C1CCC1)N1CCN(S(=O)(=O)c2ccc(F)cc2)CC1 ?
HP1b chromo inh: inactive; G9a block: inactive[0.501 µM]; CtBP-E1A blk: inactive; BAZ2B inh: 79.4µM; JMJD2A Tudor inh: inactive; Six1-Eya2 blk: inactive

Results for Cc1ccc(S(=O)(=O)N2CCCC2)cc1[N+](=O)[O-] ?
HP1b chromo inh: inactive; G9a block: inactive; CtBP-E1A blk: inactive; BAZ2B inh: inactive; JMJD2A Tudor inh: inactive; Six1-Eya2 blk: inactive

Results for O=C(Cn1nc(-c2ccc(F)cc2)ccc1=O)Nc1ccc2c(c1)OCCO2 ?
HP1b chromo inh: inactive; G9a block: inactive; CtBP-E1A blk: inactive; BAZ2B inh: inactive; JMJD2A Tudor inh: inactive; Six1-Eya2 blk: inactive

What do the screens show for `COc1ccc(-c2csc(NNC3=NCCCCC3)n2)cc1`?
HP1b chromo inh: inconclusive; G9a block: 10µM; BAZ2B inh: inconclusive; JMJD2A Tudor inh: inconclusive; Six1-Eya2 blk: inactive

What do the screens show for `CCN(CC)S(=O)(=O)c1ccc(/C=C/C(=O)OCC(=O)NCc2ccco2)cc1`?
HP1b chromo inh: inconclusive; CtBP-E1A blk: inactive; JMJD2A Tudor inh: 31.6µM; Six1-Eya2 blk: inactive

What do the screens show for `CCN(CC)c1ccc(C(=O)N2CCc3c([nH]c4ccccc34)C2c2ccc(F)cc2)cc1` (stereo not given)?
HP1b chromo inh: inactive; G9a block: inactive; BAZ2B inh: inactive; JMJD2A Tudor inh: inconclusive

How did Cc1cc(C)n2c(NC3CCCCC3)c(-c3cccnc3)nc2n1 do in these assays?
CtBP-E1A blk: inactive; Six1-Eya2 blk: inactive

Results for CCCCOc1ccc(C2=CSC3=NCCN23)cc1[N+](=O)[O-] ?
HP1b chromo inh: inactive; G9a block: inconclusive; CtBP-E1A blk: inactive; BAZ2B inh: inactive; JMJD2A Tudor inh: inconclusive; Six1-Eya2 blk: inactive

What do the screens show for `Cc1nn(-c2ccccc2)c(N)c1N=Nc1cccnc1`?
HP1b chromo inh: inactive; G9a block: inconclusive; BAZ2B inh: inactive; JMJD2A Tudor inh: inconclusive; Six1-Eya2 blk: inactive

Results for O=C(Nc1cccc2nsnc12)c1ccc(-c2ccc(Br)cc2)o1 ?
HP1b chromo inh: inactive; G9a block: 40µM; CtBP-E1A blk: inactive; BAZ2B inh: inactive; JMJD2A Tudor inh: inactive; Six1-Eya2 blk: inactive

How did O=S(=O)(Nc1ccc(Cl)cc1)c1ccc(N2CCOCC2)c(NC(=S)NCCN2CCOCC2)c1 do in these assays?
HP1b chromo inh: inconclusive; G9a block: 4.5µM; CtBP-E1A blk: inactive; BAZ2B inh: inconclusive; JMJD2A Tudor inh: 79µM; Six1-Eya2 blk: inactive

How did COc1ccccc1N1CCN(Cc2nc3ccsc3c(=O)[nH]2)CC1 do in these assays?
HP1b chromo inh: inactive; G9a block: inactive; CtBP-E1A blk: inactive; BAZ2B inh: inactive; JMJD2A Tudor inh: 3.5µM; Six1-Eya2 blk: inactive

What do the screens show for `COc1cc(/C=N/N2CCN(C3c4ccccc4-c4ccccc43)CC2)cc(OC)c1O`?
HP1b chromo inh: inactive; G9a block: 1.6µM; CtBP-E1A blk: inactive; BAZ2B inh: 11µM; JMJD2A Tudor inh: inconclusive; Six1-Eya2 blk: inactive
